# Measured values published in PubChem BioAssay.
# Target: Neurogenic locus notch homolog protein 3 (Homo sapiens) (UniProt Q9UM47)
# Experiment: small molecules binding NOTCH3 protein – biochemical, 635/667 nm fluorescence, primary screen (AID 1096)
# Conditions: small-molecule microarray, 635 nm fluorescence, higher = more signal
# Sequence of Neurogenic locus notch homolog protein 3 (Homo sapiens) (Q9UM47 whole entry, looked up): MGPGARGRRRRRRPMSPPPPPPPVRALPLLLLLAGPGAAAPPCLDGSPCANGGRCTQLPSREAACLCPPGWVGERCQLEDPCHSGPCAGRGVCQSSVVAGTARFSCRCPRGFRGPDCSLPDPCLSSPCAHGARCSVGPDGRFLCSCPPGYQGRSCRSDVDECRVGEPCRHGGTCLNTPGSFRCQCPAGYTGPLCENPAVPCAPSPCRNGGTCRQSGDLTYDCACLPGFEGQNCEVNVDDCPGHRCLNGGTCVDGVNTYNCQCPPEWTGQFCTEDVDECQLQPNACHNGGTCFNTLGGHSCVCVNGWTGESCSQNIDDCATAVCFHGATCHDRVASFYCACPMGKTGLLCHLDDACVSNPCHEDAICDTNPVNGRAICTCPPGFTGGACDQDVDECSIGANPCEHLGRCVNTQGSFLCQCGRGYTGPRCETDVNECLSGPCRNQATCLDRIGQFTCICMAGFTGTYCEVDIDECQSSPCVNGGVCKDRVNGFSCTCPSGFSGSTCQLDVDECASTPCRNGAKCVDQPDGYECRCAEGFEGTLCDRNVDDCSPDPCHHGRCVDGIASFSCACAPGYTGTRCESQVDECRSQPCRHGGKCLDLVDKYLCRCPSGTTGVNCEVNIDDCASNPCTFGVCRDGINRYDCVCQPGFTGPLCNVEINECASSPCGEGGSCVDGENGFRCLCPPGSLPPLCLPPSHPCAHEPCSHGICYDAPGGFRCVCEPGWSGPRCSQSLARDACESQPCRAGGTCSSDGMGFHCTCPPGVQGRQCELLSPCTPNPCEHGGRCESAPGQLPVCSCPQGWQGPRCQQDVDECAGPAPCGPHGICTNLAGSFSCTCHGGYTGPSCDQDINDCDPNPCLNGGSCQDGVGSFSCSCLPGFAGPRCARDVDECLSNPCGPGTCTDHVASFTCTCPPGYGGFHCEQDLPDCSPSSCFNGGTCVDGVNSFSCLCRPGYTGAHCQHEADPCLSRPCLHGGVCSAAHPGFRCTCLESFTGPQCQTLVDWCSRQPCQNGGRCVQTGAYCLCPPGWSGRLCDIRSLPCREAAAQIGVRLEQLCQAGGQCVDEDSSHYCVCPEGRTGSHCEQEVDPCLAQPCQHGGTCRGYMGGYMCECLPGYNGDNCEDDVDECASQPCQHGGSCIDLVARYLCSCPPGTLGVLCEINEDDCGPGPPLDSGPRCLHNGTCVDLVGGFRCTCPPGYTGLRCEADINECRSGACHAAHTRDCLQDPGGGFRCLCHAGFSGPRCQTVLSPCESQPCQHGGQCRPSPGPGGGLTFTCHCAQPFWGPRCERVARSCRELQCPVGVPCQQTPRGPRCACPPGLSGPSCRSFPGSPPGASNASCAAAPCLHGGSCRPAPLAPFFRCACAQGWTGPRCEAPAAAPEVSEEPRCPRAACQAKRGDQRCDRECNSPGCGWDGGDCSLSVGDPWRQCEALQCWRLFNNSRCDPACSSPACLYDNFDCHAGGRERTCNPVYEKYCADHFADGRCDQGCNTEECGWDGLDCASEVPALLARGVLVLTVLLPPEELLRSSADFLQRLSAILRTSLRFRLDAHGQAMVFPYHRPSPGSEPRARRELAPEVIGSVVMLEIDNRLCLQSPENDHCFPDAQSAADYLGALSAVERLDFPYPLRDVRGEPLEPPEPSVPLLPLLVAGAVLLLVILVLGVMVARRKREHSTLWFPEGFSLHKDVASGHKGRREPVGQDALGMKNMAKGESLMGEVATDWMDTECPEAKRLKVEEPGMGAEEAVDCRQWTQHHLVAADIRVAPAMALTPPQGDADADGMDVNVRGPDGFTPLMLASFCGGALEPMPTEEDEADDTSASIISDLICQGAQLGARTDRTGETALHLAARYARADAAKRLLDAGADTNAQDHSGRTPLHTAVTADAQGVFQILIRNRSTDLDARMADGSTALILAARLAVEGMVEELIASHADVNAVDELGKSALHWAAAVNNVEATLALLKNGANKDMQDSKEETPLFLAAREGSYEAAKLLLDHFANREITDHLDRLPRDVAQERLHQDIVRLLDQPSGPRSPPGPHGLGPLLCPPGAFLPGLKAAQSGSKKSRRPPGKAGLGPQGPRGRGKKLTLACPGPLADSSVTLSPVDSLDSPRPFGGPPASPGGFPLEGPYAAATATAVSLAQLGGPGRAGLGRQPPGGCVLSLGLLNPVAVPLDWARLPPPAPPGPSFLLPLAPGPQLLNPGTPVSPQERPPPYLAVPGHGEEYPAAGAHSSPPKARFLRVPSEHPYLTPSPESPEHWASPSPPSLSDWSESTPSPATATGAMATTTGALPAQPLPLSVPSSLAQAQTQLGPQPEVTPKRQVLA
row,SMILES,composite z-score
1,COC(=O)c1c2oc(c1C(=O)OC)C(=O)N[C@@H](C(C)C)Cn1cc(nn1)C1(CCCCC1)NC(=O)N[C@H](CO)CC2,0.171
2,COc1ccccc1CN1C(=O)c2ccccc2[C@@]2(Cc3ccccc3N(CCCN(C)C)C2=O)[C@@H]1c1ccc(CO)cc1,0.0593
3,COC(=O)[C@@]1(Cc2ccc(OC)cc2)[C@H]2c3cc(C(=O)N(C)C)n(Cc4ccc(C(F)(F)F)nc4)c3C[C@H]2CN1C(=O)c1ccccc1,-0.055
4,CC(CO)N1C(=O)[C@@H]2C3C(=O)OCCC/C=C\[C@H]3OC23C=CCN(CCN2CCOCC2)C(=O)[C@@H]13 (stereo not given in full),0.159
5,CCOC(=O)C1=C[C@@H](C(C)C)N(S(=O)(=O)c2ccc(C)cc2)[C@H]1c1ccccc1F,1.06
6,O=C1O[C@@H](c2ccccc2)[C@@H](c2ccccc2)N2[C@@H](c3ccccc3OCCO)[C@]3(C(=O)Nc4ccc(C#CC5(O)CCCCCC5)cc43)[C@@H](C(=O)N3CCN(c4ncccn4)CC3)[C@H]12,0.821
7,COC(=O)c1c(CC[C@@H](CO)NC(=O)N[C@@H](Cc2ccccc2)Cn2cc(-c3ccccn3)nn2)oc(C(=O)N2CCOCC2)c1C(=O)OC,0.495
8,COc1ccc(C(O)C2C=CC3C(=O)N(C)C(=O)C3N2N(c2ccccc2)c2ccccc2)c2ccccc12 (stereo not given),0.563
9,CS(=O)(=O)CCOC(=O)C1=CC(CCCO)=CC(c2ccc(CN3CCCC3)cc2)N(Cc2cccc(OC(F)(F)F)c2)C=C1C(=O)OCCS(C)(=O)=O (stereo not given),1.13
10,C=CC[C@]1(C(=O)N2CCOCC2)N=C(c2ccc(OCCCO)cc2)O[C@H]1c1ccccc1N=[N+]=[N-],1.11
11,CCCCN1CC=CC23O[C@@H]4/C=C\CCCOC(=O)C4[C@H]2C(=O)N(CCCCCO)[C@@H]3C1=O (stereo not given in full),-1.02
12,O=C(O)[C@@]1(CCS(=O)(=O)c2ccccc2)N=C(c2ccc(OCCCO)cc2)O[C@H]1c1ccccc1,-0.0296
13,COc1ccc([Si](C)(C)[C@@H]2[C@@H](CC(=O)N3Cc4ccccc4C[C@H]3CO)O[C@]3(C(=O)N(Cc4cccc(N5CCC5=O)c4)c4ccccc43)[C@H]2C)cc1,0.87
14,O=C1OCCC=C[C@H]2OC34C=CCN(c5ccc(Cl)cc5)C(=O)[C@H]3N(CCCO)C(=O)[C@@H]4C12 (stereo not given in full),-0.792
15,CCCCCCCCCCC(O)C1C=CC2C(=O)NC(=O)C2N1Nc1ccc(Cl)cc1Cl (stereo not given),0.102
16,C=CCC(OC(C)=O)[C@@H]1[C@@H](N(Cc2ccc(-c3ccccc3)cc2)C(=O)Cc2ccc(F)cc2)c2cc(OCCCO)ccc2N1C(=O)c1ccc2ccccc2c1 (stereo not given in full),0.147
17,COCC(=C=CC[C@H](O)c1cccc(OCCO)c1)C[C@H](O)c1cc(Cl)cc(Cl)c1O,1.04
18,Cc1ccc(/C=C/C=O)cc1,-0.998

row,SMILES,composite z-score
1,C=C(CCCC)/C(=C/C[C@H](OC(C)=O)c1ccc(OCCO)cc1)c1cnc2ccccc2c1,0.727
2,COc1cc2c(cc1O)C=[N+](Cc1cc3c(cc1Br)OCO3)CC2,-0.223
3,CCCCCCc1nc(-c2ccc(-c3ccc(Cl)c(Cl)c3)o2)c(C)c2c1[Si](C(C)C)(C(C)C)OC2,-0.243
4,COCCCNC(=O)[C@]1(Cc2ccccc2)N=C(c2ccc(OCCCO)cc2)O[C@@H]1c1ccccc1CN=[N+]=[N-],1.08
5,[N-]=[N+]=Nc1ccccc1C[C@@]1(C(=O)N2CCCCC2)N=C(c2ccc(OCCCO)cc2)O[C@@H]1c1ccccc1,1.04
6,C=CCN(Cc1ccccc1)C(=O)C(c1cccs1)N(C(=O)/C=C\C(=O)O)c1ccc(CCOCCO)cc1 (stereo not given),-1.36
7,[N-]=[N+]=NCc1ccccc1[C@H]1OC(c2ccc(OCCCO)cc2)=N[C@@]1(Cc1ccccc1)C(=O)N1CCCCC1,1.13
8,CC(C)(C)OC(=O)CC[C@]1(C(=O)NCCN2CCOCC2)COC(c2ccc(OCCCO)cc2)=N1,1.03
9,COC(=O)[C@@]1(Cc2ccc(OC)cc2)[C@H]2c3cc(C(=O)N4CCCC4)n(CCCNc4ncc(C(F)(F)F)cc4Cl)c3C[C@H]2CN1C(=O)c1ccccc1,0.656
10,COCCOC(=O)N1C(=O)[C@@]2(c3ccccc31)[C@H](C(N)=O)[C@H]1C(=O)O[C@H](c3ccccc3)[C@H](c3ccccc3)N1[C@@H]2c1ccc(O)cc1,0.129
11,CC(=O)NCCCC[C@@H]1NC(=O)[C@H]2C[C@@H](C(=O)NCCCCCNC(=O)CS)[C@@H](c3ccc(O)cc3)N2C1=O,-0.527
12,CCOc1ccc(N2C(=O)CSC2c2cccc([N+](=O)[O-])c2)cc1 (stereo not given),0.699
13,COc1ccc(C(=O)Nc2ccc(CN3C(=O)[C@]4(O[C@H](CC(=O)N5CCC[C@H]5CO)[C@@H]([Si](C)(C)c5ccc(OC)cc5)[C@@H]4C)c4ccccc43)cc2)cc1,1.1
14,C=C(CCCC)C(=O)CC[C@H](OC(=O)c1cccnc1)c1ccc(OCCO)cc1,-0.364
15,COC(=O)c1c(CC[C@@H](CO)NC(=O)NCCc2c[nH]c3ccccc23)oc(C(=O)Cc2ccccc2)c1C(=O)OC,0.316
16,COC(=O)C(CC#Cc1ccc2c(c1)[C@]1(C(=O)N2)[C@H](c2ccccc2OCCO)N2[C@H](c3ccccc3)[C@H](c3ccccc3)OC(=O)[C@H]2[C@@H]1C(=O)O)C(=O)OC,0.691
17,CN(C)CCCC[C@@H]1NC(=O)[C@H]2C[C@@H](C(=O)NCCCCCN)[C@@H](c3cccc(OCCO)c3)N2C1=O,0.339
